ST2 inh – inhibitors of human ST2 (IL1RL1) binding to IL-33, primary screen, biochemical, AlphaLISA; AlphaLISA ST2-Fc/biotin-IL-33 interaction, 1 h; Interleukin-1 receptor-like 1 (Homo sapiens), Q01638; 78,000 compounds, 2.3% hits; inhibition, % for hits at 17 µM; in the data active = inhibition above about 30%
Target sequence (Q01638 whole entry, looked up): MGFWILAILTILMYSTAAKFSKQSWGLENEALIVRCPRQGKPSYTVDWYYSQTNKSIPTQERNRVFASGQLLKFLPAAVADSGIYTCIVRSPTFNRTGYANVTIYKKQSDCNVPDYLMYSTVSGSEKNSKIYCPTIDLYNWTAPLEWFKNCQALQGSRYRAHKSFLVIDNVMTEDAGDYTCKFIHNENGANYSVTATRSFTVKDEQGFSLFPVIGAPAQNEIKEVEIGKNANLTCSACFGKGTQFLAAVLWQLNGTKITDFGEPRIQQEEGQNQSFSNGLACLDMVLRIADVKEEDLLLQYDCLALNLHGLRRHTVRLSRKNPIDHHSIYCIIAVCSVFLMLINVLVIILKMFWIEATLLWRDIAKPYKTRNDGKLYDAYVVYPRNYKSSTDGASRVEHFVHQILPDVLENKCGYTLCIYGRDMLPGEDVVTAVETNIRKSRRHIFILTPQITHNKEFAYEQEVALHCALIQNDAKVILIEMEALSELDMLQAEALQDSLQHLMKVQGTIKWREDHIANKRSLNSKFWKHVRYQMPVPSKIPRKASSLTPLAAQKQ
Numbers without * were called inactive; i = inactive. The entries come from a sample that favours hits as a whole.

SMILES | ST2 inh
Cc1[nH]nc(-c2ccc(O)c(O)c2O)c1Oc1ccccc1 | 42%*
Cc1ccc(N=Cc2c(Nc3ccccc3)nc3c(C)cccn3c2=O)cc1 | i
Cc1cc(C(=O)Nc2nnc(-c3ccccc3)s2)c(C)o1 | i
CC(=O)Nc1sc2c(c1C#N)CCCC2 | i
O=C(O)c1ccc(CS(=O)(=O)Cc2ccccc2)o1 | i
COc1cc(O)c2c(=O)c(O[C@@H]3O[C@H](CO[C@@H]4O[C@@H](C)[C@H](O)[C@@H](O[C@@H]5O[C@@H](C)[C@H](O)[C@@H](O)[C@H]5O)[C@H]4O)[C@H](O)[C@H](O)[C@H]3O)c(-c3ccc(O)c(O)c3)oc2c1 | i
O=C(CN1C(=O)c2ccccc2C1=O)NCCc1ccc(F)cc1 | i
C=CCN(CN1C(=O)C2CC=C(Cl)CC2C1=O)CN1C(=O)C2CC=C(Cl)CC2C1=O (stereo not given) | i
Cc1cccn2c(=O)c3cc(C(=O)Nc4ccc(Br)cc4)n(C)c3nc12 | i
COC(=O)c1c[nH]n2c(=O)c(Cc3ccccc3C)c(C)nc12 | 53%*
Cc1c(CN(Cc2ccccn2)CC(C)C)c(=O)n(-c2ccccc2)n1C | i
O=[N+]([O-])c1cc(C(F)(F)F)ccc1NCCc1ccccc1 | 33%*
COc1ccc(CN2C[C@H](O)C[C@H]2c2nc(Cc3ccc(F)cc3Cl)no2)c2ccccc12 | i
Cc1cnn(-c2ccc3nnc(-c4ccc(Cl)cc4)n3n2)c1 | 36%*
CC(C)CN1CC(OCc2cccc(F)c2)CN(C(=O)c2ccoc2)CC1=O (stereo not given) | i
CCOc1ccccc1NS(=O)(=O)c1cc(C)ccc1OC | i
COc1ccc(Nc2cc(C)nc(Nc3ccc(NC(=O)c4ccc(F)cc4)cc3)n2)cc1 | i
COc1ccccc1CC(=O)NCCC1=CCCCC1 | i
Oc1oc(-c2ccc(Br)cc2)nc1C=Nc1cc(Cl)ccc1Cl | i
Cc1cccc(C(=O)Nc2c(-c3ccccc3)nc3ccccn23)c1 | i
COc1cc(C2NC(=O)NC(C)=C2C(=O)OCCSC)ccc1O (stereo not given) | i
CCc1ccc(-c2nc(CN3CCC(C(=O)NCC4CCCO4)CC3)c(C)o2)cc1 (stereo not given) | i
O=C(Nc1ccccc1C(=O)O)c1ccc(S(=O)(=O)N2CCCCC2)cc1 | i
Cn1c(=O)c2c(nc(N3CCOCC3)n2Cc2c(F)cccc2Cl)n(C)c1=O | 37%*
O=C(NCc1cccnc1)c1cc(-c2ccc(F)cc2)on1 | i
SMILES | ST2 inh
COc1ccc(I)cc1S(=O)(=O)NCCN1CCOCC1 | i
CCn1cnc2cc(NCc3ccccc3OC)ccc21 | i
CC(C)(C)c1ccccc1OCC(O)CN1CCN(Cc2ccc3c(c2)OCO3)CC1 (stereo not given) | 97%*
CN1CCc2c1nc1ccccc1c2NC(=O)CNC1CC1 | i
COc1ccc(Nc2cc(C)nc(Nc3ccc(NC(=O)CCCc4ccccc4)cc3)n2)cc1 | 31%*
Cc1ccccc1CSC1=NCCN1C(=O)c1ccco1 | i
CCOc1ccc(NC2=NS(=O)(=O)c3ccccc32)cc1 | i
O=c1c2c[nH]c3ccccc3nc-2c2ccccc12 | 42%*
O=C(Nn1cnnc1)c1ccc(C(=O)Nn2cnnc2)cc1 | i
O=C(O)CCC(=O)N[C@H]1CCN2C(=O)c3cc(-c4ccccc4)ccc3NC(=O)[C@H]12 | i
CCN1C(=O)N(CCCc2cccnc2)C(=O)C12CCN(Cc1cnc(-c3ccccc3)s1)CC2 | i
CCCCn1cnc2c(cnn2-c2ccc(Cl)cc2)c1=O | 30%*
CC(=O)c1cnc(Nc2ccc(F)cc2F)c2ccccc12 | i
COc1cccc(C(=O)Nc2nnc(N=Cc3ccc([N+](=O)[O-])s3)s2)c1 | i
CN1CCN(CC(=O)N2CCCc3c2c(=O)oc2ccc(OCc4ccccc4)cc32)CC1 | 39%*
COc1ccc([C@H]2OC[C@H]3[C@@H]2CO[C@@H]3c2ccc(OC)c(OC)c2)cc1OC | i
COC(=O)c1[nH]ncc1CN1CCCC1c1ccc(F)cc1 (stereo not given) | i
CCn1nc(C)c(CN2CCCC(Nc3ccc(C(C)C)cc3)C2)c1C (stereo not given) | i
CC(=O)c1cccc(NC(=O)O[C@@H]2CO[C@H]3[C@@H]2OC[C@@H]3NC(=S)Nc2cc(C)cc(C)c2)c1 | i
CCCn1cc(S(=O)(=O)CC(=O)Nc2ccccc2)c2ccccc21 | i
CC(C)(C)c1[nH]nc2c1C(c1ccccc1Cl)C(C#N)=C(N)O2 (stereo not given) | i
CC(C)N1CCC(N2CCN(Cc3ccc(O)c(Cl)c3)CC2CCO)CC1 (stereo not given) | i
CC(=O)N1C(=O)C(=O)c2ccccc21 | i
c1nc(Nc2ccc(N3CCCCC3)cc2)c2c3c(sc2n1)CCCC3 | 58%*
CCn1cnc2cc(NCc3ccc(C)cc3)ccc21 | i
Cc1[nH]nc(CCC(=O)N2CCc3c(nc[nH]c3=O)C2)c1C | i
COc1ccccc1N1CCN([C@@H]2[C@H](O)[C@H](CO)O[C@@H]2CNS(=O)(=O)c2cccs2)CC1 | i
COc1cc(C(C[N+](=O)[O-])c2c(C)[nH]c3ccccc23)ccc1O (stereo not given) | i
COc1ccc2nc(N3CCC(C(=O)NCc4ccco4)CC3)sc2c1 | i
CCC/C=C/C=C/CC(CC(=O)O)NC(C)=O (stereo not given) | i

From PubChem
